# This is a sample that favours compounds with a hit; in the whole collection about 6.7% have one here.
# T cruzi growth – T. cruzi intracellular proliferation inhibitors, primary screen, cell-based, beta-gal Tulahuen parasites, NIH3T3 host, luminescence | T. cruzi beta-gal in NIH3T3, GalScreen luminescence, 90 h | inhibition, % at 8.34 µM | 77,000 tested, 5.9% active;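 active means mean inhibition above about 93%, with at least 55% of replicates each passing it, limit read from the data, passing the limit was not always enough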
# C diff growth – C. difficile growth inhibitors, primary screen, HTS; AID 1259249, 2017; 86,000 tested, 0.25% active; Clostridium difficile clinical isolate growth, OD600, 24 h; active compounds read low; growth activity, negative = inhibition, % at 16 µg/mL (by protocol);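 active means mean growth activity at or below -80% and every replicate also at or below -80%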;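 further: 0% = DMSO wells and -100% = levofloxacin 16 µg/mL wells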
# Pf Dd2 inh – P. falciparum Dd2 growth inhibitors, primary screen, SYBR Green fluorescence, single dose replicates | activity change, % at 10 µM | 94,000 tested, 2.3% active | 72 h; active compounds read low; in the data active means activity change below about -80%
# * marks the source's active call; other numbers are inactive results; . = not tested or not shown.
SMILES,T cruzi growth,C diff growth,Pf Dd2 inh
CCC(=O)N[C@@H]1CC[C@@H](CCNC(=O)Nc2ccc(C(F)(F)F)cc2)O[C@@H]1CO,11.5,.,0.1
COc1ccccc1S(=O)(=O)N(C)C[C@H]1OCc2ccccc2-c2c(n(C)c3ccccc23)C(=O)N([C@@H](C)CO)C[C@@H]1C,72.3,4.8,-86.6*
C[C@H]1CN([C@@H](C)CO)C(=O)c2c(c3ccccc3n2C)-c2ccccc2CO[C@@H]1CN(C)C(=O)Cc1ccccc1,76.6,6.0,-91.1*
Cc1ccc(S(=O)(=O)Nc2ccc3c(c2)C(=O)N([C@H](C)CO)C[C@@H](C)[C@@H](CN(C)C(=O)NC2CCCCC2)OCCCC[C@@H](C)O3)cc1,68.3,1.0,-67.5
COc1ccccc1-c1cccc(-c2nc(C(=O)Nc3nccs3)cc3c2[C@H](CCO)N(C(=O)CC2CC2)C3)c1,.,2.4,-85.6*
O=C(Cc1cccnc1)N1CC[C@H]2[C@H](CO)Nc3ccc(C#Cc4cccc(F)c4)cc3[C@H]21,.,-2.0,-83.8*
C/C=C/c1ccc2c(c1)[C@H]1[C@H](CCN1C(=O)c1ccc(F)cc1)[C@H](CO)N2,.,6.5,-89.1*
COC(=O)C[C@@H]1CC[C@H]2[C@@H](COc3ccc(NC(=O)c4cccc(F)c4)cc3C(=O)N2C)O1,9.8,3.3,-5.0
C[C@@H]1CN([C@@H](C)CO)C(=O)c2cc(NS(=O)(=O)c3ccc(F)cc3)ccc2O[C@H]1CN(C)C(=O)NC1CCCCC1,79.2,4.6,19.2
C[C@H](O)C#Cc1ccc2c(c1)O[C@@H](CN(C)Cc1ccc(-c3ccccc3)cc1)[C@@H](C)CN([C@H](C)CO)S2(=O)=O,78.3,5.1,-42.3
COc1ccc(S(=O)(=O)Nc2ccc3c(c2)C(=O)N([C@@H](C)CO)C[C@H](C)[C@H](CN(C)C(=O)NC2CCCCC2)OCCCC[C@@H](C)O3)cc1,30.2,16.6,-88.2*
Cn1cnc(S(=O)(=O)N2CCCCN3[C@H](C2)[C@@H](c2ccc(C#CC4CCCC4)cc2)[C@@H]3CO)c1,76.5,-10.2,-34.2
C/C=C/c1ccc2c(c1)[C@H]1[C@H](CCN1S(=O)(=O)c1cccc(F)c1)[C@@H](CO)N2,.,-4.4,-93.0*
CCCNC(=O)[C@@H]1[C@@H](CO)[C@@H]2Cn3c(ccc(-c4cccnc4)c3=O)[C@@H]2N1C(=O)c1ccccc1F,-58.9,23.0,.
CC(C)C#Cc1cnc2c(c1)C(=O)N([C@H](C)CO)C[C@@H](C)[C@@H](CN(C)C(=O)c1cnccn1)O2,49.2,4.3,19.7
C[C@@H](NC(=O)[C@@H]1[C@@H](CO)[C@@H]2Cn3c(ccc(C4=CCCC4)c3=O)[C@H]1N2C(=O)C1CC1)c1ccccc1,.,-3.0,38.9
CC(C)C#Cc1ccc2c(c1)O[C@@H](CN(C)C)[C@H](C)CN([C@@H](C)CO)S2(=O)=O,.,0.8,-9.8
C[C@H](CO)N1C[C@H](C)[C@@H](CN(C)C(=O)Nc2ccccc2)Oc2ccc(NC(=O)Nc3ccc(C(F)(F)F)cc3)cc2CC1=O,27.6,8.4,-85.0*
COCC(=O)Nc1ccc2c(c1)C(=O)N(C)C[C@@H](OC)[C@@H](C)CN(Cc1ccncc1)[C@H](C)CO2,5.2,.,25.1
COc1ccc(S(=O)(=O)N2CC[C@@H]3[C@@H](CO)Nc4ccc(-c5ccc(C#N)cc5)cc4[C@@H]32)cc1,60.2,6.0,-81.2*
COc1ccc(NC(=O)N(C)C[C@H]2Oc3c(NC(=O)CCCCCC(=O)Nc4ccccc4N)cccc3C(=O)N([C@H](C)CO)C[C@H]2C)cc1,.,5.3,-86.7*
C[C@H]1CCCCO[C@@H](CN(C)Cc2ccc3c(c2)OCO3)[C@@H](C)CN([C@@H](C)CO)C(=O)c2cc(N(C)C)ccc2O1,11.0,-3.5,-9.2
COc1ccc2c3c([nH]c2c1)[C@H](CO)N(Cc1ccncc1)CC31CCN(C(=O)c2cccnc2)CC1,.,9.4,-10.6
C[C@@H]1CN([C@H](C)CO)C(=O)c2cc(NC(=O)Nc3ccc(F)cc3)ccc2O[C@H]1CN(C)Cc1ccc(Oc2ccccc2)cc1,-23.2,-2.2,-13.1
C[C@@H]1CN([C@@H](C)CO)C(=O)c2cc(NS(=O)(=O)c3ccccc3)ccc2O[C@@H]1CN(C)CC1CCCCC1,-37.2,0.2,-2.3
SMILES,T cruzi growth,C diff growth,Pf Dd2 inh
C[C@H]1CN([C@@H](C)CO)C(=O)CCCn2nncc2CO[C@H]1CN(C)Cc1cccc2c1OCCCO2,6.0,.,-6.4
CO[C@@H]1CN(C)C(=O)c2ccc(NC(=O)c3nc4ccccc4s3)cc2OC[C@H](C)N(Cc2cccnc2)C[C@@H]1C,91.0,-8.9,-82.7*
C/C=C/c1cnc2c(c1)C(=O)N([C@@H](C)CO)C[C@@H](C)[C@@H](CN(C)C(=O)C1CC1)O2,42.1,-3.4,19.0
O=C(c1cccc(F)c1)N1CC[C@H]2[C@H](CO)Nc3ccc(-c4cccc(F)c4)cc3[C@H]21,25.6,66.9,4.9
CCCNC(=O)Nc1ccc2c(c1)C(=O)N(C)[C@H]1CC[C@H](CC(=O)O)O[C@@H]1CO2,-43.1,-5.4,1.1
C[C@H]1CN([C@@H](C)CO)C(=O)Cc2cc(NC(=O)NC3CCCCC3)ccc2O[C@H]1CN(C)C(=O)Nc1cccc2ccccc12,13.9,-16.9,-9.3
O=C(C[C@@H]1CC[C@H]2[C@@H](COC[C@@H](O)CN2C(=O)Nc2ccc3c(c2)OCO3)O1)N1CCN(c2ccccc2)CC1,.,-1.1,18.3
C[C@@H]1CN([C@@H](C)CO)C(=O)c2cccc(NC(=O)CCCCCC(=O)Nc3ccccc3N)c2O[C@@H]1CN(C)C(=O)NC1CCCCC1,.,-2.9,-86.5*
CN(C)CC#Cc1ccc([C@@H]2[C@H](CO)N3CCCCN(C(=O)CN(C)C)C[C@@H]23)cc1,46.2,11.0,-33.1
Cc1ccc(S(=O)(=O)N(C)C[C@H]2Oc3cc(C#Cc4ccncc4)ccc3S(=O)(=O)N([C@H](C)CO)C[C@H]2C)cc1,77.7,1.3,-76.8
C[C@@H]1CN([C@H](C)CO)C(=O)c2cc(NC(=O)CCC(F)(F)F)ccc2O[C@H]1CN(C)C(=O)NC1CCCCC1,23.8,-4.3,-86.9*
C[C@H](CO)N1C[C@H](C)[C@H](CN(C)S(=O)(=O)c2ccccc2)Oc2ncc(C#Cc3ccccc3)cc2C1=O,98.4,-0.9,-20.1
C[C@@H]1CN([C@H](C)CO)C(=O)c2cc(C#CC3(O)CCCC3)cnc2O[C@H]1CN(C)S(C)(=O)=O,-21.3,-4.8,14.5
COCCNC(=O)[C@@H]1[C@@H](CO)[C@@H]2Cn3c(ccc(-c4ccccc4)c3=O)[C@H]1N2C(=O)NC(C)C,16.3,-2.9,-0.1
CCC(=O)Nc1ccc2c(c1)C(=O)N(C)[C@@H]1CC[C@H](CC(=O)Nc3cccc(OC)c3)O[C@@H]1CO2,-9.3,-2.6,-8.5
O=C(C[C@@H]1C=C[C@H](NC(=O)C2CC2)[C@H](CO)O1)NCc1ccncc1,.,0.4,14.9
O=C(Nc1ccccc1)N1CCCCN2[C@@H](CO)[C@H](c3ccc(C#Cc4cccnc4)cc3)[C@@H]2C1,5.0,10.4,-83.5*

# High-throughput results from PubChem BioAssay.
